# Assay outcomes as filed in PubChem BioAssay.
# HT1080 IDH1KD tx: qHTS for induction of synthetic lethality in tumor cells producing 2HG: qHTS for the HT-1080-IDH1KD cell line | HT-1080 IDH1 knockdown viability, ATP luminescence, 48 h | Potency, µM (top dose mostly 46.1 µM), inactives show at the top dose activity, negative = toxicity, usual class: cytotoxic | hit rate 2% among 360,000 | AID 686971, 2013;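 note: 0% = DMSO wells and -100% = cell-free medium wells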
#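 Knockdown cells (IDH1KD HT-1080) received compounds 2 h after plating at 750 cells/well and were kept 48 h at 37 °C in 5% FBS RPMI. A CellTiter-Glo luminescence read gave % activity for curve fitting.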
# SW480 rerep: A quantitative high throughput screen for small molecules that induce DNA re-replication in SW480 colon adenocarcinoma cells. Potency, µM (highest dose often 46.1 µM), inactives show at the highest dose re-replication activation, most hits filed as activators. hit rate 1.8% among 340,000. SW480 DNA re-replication, Hoechst DNA content imaging, 48 h; note: % of control where 0% means no effect; nearly all actives have a fitted effect of over 55% in size
#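 SW480 cells exposed to compounds for 48 hr at 37 C, 5% CO2, then Hoechst-stained 40 min. Nuclear DNA content imaged by fluorescence scanning (405 nm excitation, 500-530 nm emission); re-replication scored as increased high-intensity nuclei.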
# KB-3-1 cytotox: qHTS assay for MDR1-selective chemotherapeutics: Primary screen using the parental adenocarcinoma cell KB-3-1. Potency, µM (titrated, usually from 46.1 µM), actives largely listed as cytotoxic. hit rate 1.4% among 400,000. KB-3-1 viability, CellTiter-Glo ATP luminescence, 72 h. AID 1347075, 2019; note: % is set by controls: 0 for no effect and ±100 for the full control effect; nearly all actives have a fitted effect of over 60% in size
#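 Cytotoxicity in the drug-sensitive parental line KB-3-1 was scored as loss of CellTiter-Glo luminescence following 72 h incubation with compound. Values come from curve fitting of normalized concentration-response data.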
# KB-V1 MDR tox: qHTS assay for MDR1-selective chemotherapeutics: Primary screen using the drug-selected MDR subline cells KB-V1; KB-V1 MDR cells viability, CellTiter-Glo, 72 h; Potency, µM (series often up to 46.1 µM), most hits filed as cytotoxic; hit rate 3.4% among 400,000; AID 1347076, 2019; note: % is set by controls: 0 for no effect and ±100 for the full control effect; nearly all actives have a fitted effect of over 60% in size
#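 Following 72 h at 37 degrees C with compound, KB-V1 cell viability was read by CellTiter-Glo luminescence, medium being phenol-red-free DMEM plus 10% FBS; concentration-response parameters came from normalized, curve-fitted qHTS data.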
# MCF10A rerep: A quantitative high throughput screen for small molecules that induce DNA re-replication in MCF 10a normal breast cells. MCF 10A DNA re-replication, Hoechst nuclear intensity, 48 h. Potency, µM (highest dose often 46.1 µM), for the others: at the highest dose activity, positive = re-replication, usual class: activators. hit rate 2.9% among 350,000. AID 624296, 2012; note: % of control where 0% means no effect; nearly all actives have a fitted effect of over 50% in size
# HT1080NT lethal: qHTS for induction of synthetic lethality in tumor cells producing 2HG: qHTS for the HT-1080-NT fibrosarcoma cell line; HT-1080-NT fibrosarcoma viability, CellTiter-Glo ATP luminescence, 48 h; Potency, µM (top dose mostly 46.1 µM), for inactives: at the highest dose activity, negative = less viability, most hits filed as cytotoxic; hit rate 1.6% among 360,000; AID 686970, 2013;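 note: NT is the 2HG producing partner of a matched IDH1 knockdown line; 0% = DMSO-treated cells and -100% = media-only wells without cells; nearly all actives have a fitted effect of over 55% in size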
#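 A 48-hour cytotoxicity screen used HT-1080-NT cells plated 2 hours before compound delivery. ATP-based CellTiter-Glo luminescence measured viability, normalized to DMSO and no-cell controls.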
# Active calls of the source: *; i = inactive; ? = inconclusive; . = no result given; ! = not active in a repeat; [ ] = remark or other dose. The list is not random: actives were taken first. Their share in the collection is about 7.9%. Calls come from the whole dose curve; as a rule, active = well fitted curve in the direction sought with a large enough effect; inconclusive = small, poorly fitted or top-dose-only effect, or another doubt; inactive = no such curve, though single readings can be large; an effect the other way counts as inactive or inconclusive. Potency is the fitted concentration of half-maximal effect.
SMILES,HT1080 IDH1KD tx,SW480 rerep,KB-3-1 cytotox,KB-V1 MDR tox,MCF10A rerep,HT1080NT lethal
Cc1ccc(C)c(OCCn2cc(/C=C(/C#N)C(=O)NCC3CCCO3)c3ccccc32)c1 (centres undefined),-12%,25%,i,15µM*,?,-8%
CCOc1ccc2nc(N3CCC(C(=O)Nc4ccccc4CC)CC3)sc2c1,.,.,i,i,.,.
O=C(CN1C(=O)COc2ccc(S(=O)(=O)N3CCOCC3)cc21)N1CCN(c2ccc(Cl)cc2)CC1,.,.,i,?,.,.
CN(C)c1nc(OCCNC(=O)Nc2ccccc2)nc(N(C)C)n1,11%,-10%,i,i,-1%,16%
COc1ccccc1Nc1ccc([N+](=O)[O-])cc1N,-12%,-8%,?,i,?,-1%
COc1cc(SC#N)ccc1N=Cc1c(C)[nH]n(-c2ccc(Cl)cc2)c1=O,-9%,2%,?,i,4%,-15%
CCC(C(N)=O)N1C(=O)C2C3CCC(C3)C2C1=O (centres undefined),13%,.,i,i,.,7%
Cc1cc(C)nc(-n2nc(C)cc2NC(=O)CNC2CCCCC2)n1,-4%,-3%,i,i,6%,-8%
CNc1c(Cl)cc(/C=C2\C=Cc3ccccc32)cc1Cl,.,.,i,i,.,.
Cc1ccc(NC(=O)CN2C(=O)S/C(=C/c3ccc(-c4cc(C(=O)O)ccc4C)o3)C2=O)cc1C,7%,?,i,i,5.8µM*,-1%
CC1CCN(S(=O)(=O)c2ccc(NC(=O)[C@@H]3CCCN3C(=O)c3cccs3)cc2)CC1,7%,10%,i,21µM*,12%,8%
CCCCCn1c(=O)c(C(=O)c2ccccc2)nc2ccccc21,3%,-5%,?,12µM*,-1%,1%
Clc1ccc(-c2cn(-c3ccc(Cl)cc3)c3[n+]2CCCCC3)cc1,-15%,-11%,?,i,19%,-28%
COc1cccc(CNC(=O)C(=O)NCC(c2cccs2)S(=O)(=O)c2cccs2)c1 (centres undefined),.,.,i,i,.,.
COc1cc(C(C)=O)ccc1Oc1ncnc2c1cnn2-c1ccccc1,10%,-4%,i,15µM*,9%,1%
CCc1ccc(NC(=O)CSc2nnc(-c3ccccn3)n2C)cc1,-2%,-14%,i,i,22%,2%
COc1ccc(C(NC(=O)c2cccnc2)c2cc(Cl)c3cccnc3c2O)cc1OC (centres undefined),12µM*,?,?,6.5µM*,13µM*,21µM*
CCn1nc(C)c(CCN(C)C(=O)Nc2ccc(C)c(Cl)c2)c1C,.,.,i,i,.,.
CC(=O)Nc1ccc(-c2ccnc3c2CC(C)(C(=O)Nc2cccc(C(C)=O)c2)O3)cc1 (centres undefined),-3%,.,i,i,.,4%
CCN(CC)c1ccc(/C=N/NC(=O)OC)c(O)c1,12%[9.24 µM],8%,i,?,-1%,-7%
FC(F)(F)c1cc(Oc2ccccc2)nc(-c2ccccn2)n1,-29%,?,?,15µM*,18%,?
COc1ccc2nc(SCC(=O)N(C)C3CCCCC3)[nH]c2c1,2%,2%,i,21µM*,0%,4%
Cc1cccc(CNC(=O)c2sc(=O)n(Cc3ccc(S(C)(=O)=O)cc3)c2C)c1,?,.,?,15µM*,.,-6%
COc1ccc2cc(Br)ccc2c1CC(=O)NC(C)C,10%,4%,i,?,-32%,4%
Cn1nnnc1Sc1ncnc2scc(-c3cccc(C(F)(F)F)c3)c12,.,?,?,?,3.3µM*,.
SMILES,HT1080 IDH1KD tx,SW480 rerep,KB-3-1 cytotox,KB-V1 MDR tox,MCF10A rerep,HT1080NT lethal
COc1cc(Cl)c(NS(=O)(=O)c2ccc3[nH]c(=O)ccc3c2)c(OC)c1,.,.,i,?,.,.
COc1ccc(C(=O)c2ccc(Br)cc2)c2ccccc12,3%,-2%,?,18µM*,7.3µM*,-1%
COc1ccc(C(=O)Nn2c(SCC(=O)N3CCC(C)CC3)nc3ccccc3c2=O)cc1,?,-2%,i,5.2µM*,2%,?
CCOc1ccc(CCNC(=O)c2cnc3sc(N4CCC(C)CC4)nn3c2=O)cc1,.,.,i,i,.,.
CCc1ccccc1NC(=O)[C@H](Cc1ccccc1)N1Cc2ccccc2C1=O,.,.,i,i,.,.
NC(N)=NS(=O)(=O)c1ccc(N/C=C/C(=O)c2ccc(Cl)c(Cl)c2)cc1,10%,15µM*,i,i,?,1%
CCc1ccc2nc3n[nH]c(N)c3cc2c1,3%,1%,?,12µM*,1%,1%
CCOc1ccc(S(=O)(=O)Nc2ccc(F)cc2)c(C)c1C,10µM*,0%,i,i,?,6%[9.24 µM]
COC(=O)c1ccccc1NC(=O)N1CCCC1,-11%,1%,i,?,-4%,7%
COc1ccc(NC(=O)C2Cc3c(-c4ccc(NC(C)=O)cc4)ccnc3O2)cn1 (centres undefined),?,.,10µM*,?,.,?
CC1=C(C(=O)Nc2ccc(CC(=O)NCc3ccc(OC(C)C)cc3)cc2)SCCO1,?,?,0.37µM*,?,0.33µM*,?
CC1=C(C(=O)OC2CCCCCCC2)C(c2cc3c(cc2Br)OCO3)CC(=O)N1 (centres undefined),?,?,?,i,5.8µM*,?
CCOc1ccc(Nc2c(S(=O)(=O)c3ccc(Cl)cc3)cnc3ccc(OC)cc23)cc1,.,.,i,i,.,.
CCCc1ccc(OCc2ccc(C(=O)Nc3ccccc3C(=O)OC)o2)cc1,.,.,i,i,.,.
O=[N+]([O-])c1ccc(C(O)CN=Cc2ccc(O)cc2O)cc1 (centres undefined),8.2µM*,10%,i,i,16µM*,12µM*
